In the supplement of paper PMC13380429:

System: Vero E6 infected with SARS-CoV-2
Assay: inhibition of SARS-CoV-2 cytopathic effect; higher = more antiviral protection, active = above 15
Conditions: 48 h

Measured: inhibition of SARS-CoV-2 cytopathic effect

COc1cc(C(=O)OCCCN2CCCN(CCCOC(=O)c3cc(OC)c(OC)c(OC)c3)CC2)cc(OC)c1OC [dilazep]
inactive: 1 nM 0.92% | 8.33 nM 1.04% | 100 nM -0.17% | 833.33 nM -1.09% | 10000 nM 4.8%

Clc1ccc(C(Cn2ccnc2)OCc2ccsc2Cl)c(Cl)c1 (stereo not given) [tioconazole]
inactive: 1 nM 6.75% | 8.33 nM -2.6% | 100 nM 5.03% | 833.33 nM -4.33% | 10000 nM -5.16%

O=C(O)C(=O)Nc1cccc(-c2nnn[nH]2)c1 [acitazanolast]
inactive: 1 nM -1.24% | 8.33 nM -0.89% | 100 nM -0.76% | 833.33 nM -1.09% | 10000 nM -0.46%

CO[C@H]1C[C@@H]2CC[C@@H](C)[C@@](O)(O2)C(=O)C(=O)N2CCCC[C@H]2C(=O)O[C@H]([C@H](C)C[C@@H]2CC[C@H](n3cnnn3)[C@H](OC)C2)CC(=O)[C@H](C)/C=C(\C)[C@@H](O)[C@@H](OC)C(=O)[C@H](C)C[C@H](C)/C=C/C=C/C=C/1C [zotarolimus]
inactive: 1 nM -1.51% | 8.33 nM -2.41% | 100 nM -1.68% | 833.33 nM -2.21% | 10000 nM 1.71%

CCN(CC)C(C)C(=O)c1ccccc1 (stereo not given) [amfepramone]
inactive: 1 nM -1.18% | 8.33 nM 1.39% | 100 nM -1.99% | 833.33 nM 1.34% | 10000 nM -0.09%

Fc1ccc(CNc2ncnc3ccc(F)cc23)cc1 [spautin-1]
inactive: 1 nM -1.85% | 8.33 nM -0.71% | 100 nM -0.05% | 833.33 nM -0.85% | 10000 nM -1.95%
